This passage reports Potency and outcome results from PubChem BioAssay (Tox21).

The target of assay [1] is Acetylcholinesterase (Homo sapiens) (UniProt P22303). Nature of the assay: Acetylcholinesterase (AChE) small molecule antagonists: fluorescence cell-based qHTS assay (AID 1347398; calls by dose curve; note: nearly all actives have a fitted effect of over 50% in size). The note with it: Potency: AChE activity; outcome: AChE activity. A digest of the protocol:
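Human SH-SY5Y cells were plated overnight at 37 C, exposed to compound for 30 min at 37 C, 5% CO2, then given acetylthiocholine plus Thiolite Green for 40 min at room temperature; thiocholine fluorescence (Ex/Em 490/520 nm) reports endogenous AChE activity.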

Assay [2] shares this target. The experiment in a line: Acetylcholinesterase (AChE) small molecule antagonists: enzyme-based qHTS assay with human liver microsomes (AID 1347399; calls by dose curve; note: nearly all actives have a fitted effect of over 60% in size). The note with it: Potency: qHTS inhibition; outcome: qHTS inhibition. In outline:
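Recombinant human AChE (50 mU/mL in the enzyme mix) and human liver microsomes (0.25 mg/mL final) were preincubated with compound and NADPH (0.25 mg/mL final) for 30 min at 37 C. Acetylthiocholine/DTNB was then added; thiocholine was read colorimetrically after 10 min at room temperature.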

A short description of assay [3]: qHTS assay for small molecule agonists of the p53 signaling pathway (AID 651631; calls by dose curve; note: nearly all actives have a fitted effect of over 15% in size). In outline: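 Read-out is beta-lactamase FRET fluorescence measured 2 h after substrate addition at room temperature, in HCT-116 cells with a p53 response element-driven reporter exposed to compounds for 16 h at 37 °C.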
The nature of assay [4]: qHTS assay for small molecules that induce genotoxicity in human embryonic kidney cells expressing luciferase-tagged ATAD5 (AID 651632). Note: nearly all actives have a fitted effect of over 15% in size. A digest of the protocol:
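Luminescent reporter readout, HEK293T ATAD5-luc line: 16 hr drug exposure (37C, 5% CO2) followed by Amplite, 30 min RT.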

The nature of assay [5]: qHTS assay for small molecule agonists of the p53 signaling pathway - cell viability (AID 651633; calls by dose curve;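 note: p53RE-bla HCT reporter cells with a stable beta-lactamase p53 reporter; series mostly up to about 83 µM; nearly all actives have a fitted effect of over 30% in size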). A digest of the protocol:
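p53RE-bla cells, seeded at 4,000 per well and rested 5 h at 37 C/5% CO2, received compounds in DMSO for 16 h at 37 C. CellTiter-Glo was then added, and luminescence was read after 30 min at room temperature to gauge cytotoxicity.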

Assay [6] can be described thus: qHTS assay for small molecules that induce genotoxicity in human embryonic kidney cells expressing luciferase-tagged ATAD5 - cell viability (AID 651634; calls by dose curve; note: nearly all actives have a fitted effect of over 25% in size). A digest of the protocol: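 Viability read: CellTiter-Fluor fluorescence, 30 min at 37C. Cells: HEK293T, luciferase-tagged ATAD5. Exposure: 15.5 hr, 37C, 5% CO2, compound or DMSO vehicle.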
In general terms: qHTS replaces the single test concentration by a dilution series.

A short description of assay [7]: qHTS assay for small molecule disruptors of the mitochondrial membrane potential - cell viability (AID 720634; calls by dose curve;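 note: human HepG2 liver cancer cells; series mostly up to about 83 µM; nearly all actives have a fitted effect of over 20% in size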). A digest of the protocol:
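HepG2, 1 hr compound, 37 C. ATP luminescence via CellTiter-Glo, 30 min RT, same well as m-MPI.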

A short description of assay [8]: qHTS assay to test for compound auto fluorescence at 590 nm (red) in HepG2 cells (AID 720674). In outline: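 Compound auto-fluorescence is scored relative to Rose Bengal sodium, measured at 540/590 nm in live HepG2 cultures after 1 hr compound contact (37 C, 5% CO2).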
Assay [9] can be described thus: qHTS assay to test for compound auto fluorescence at 535 nm (green) in HepG2 cells (AID 720675).
Assay [10] is described as follows: qHTS assay to test for compound auto fluorescence at 460 nm (blue) in HEK293 cells (AID 720678). In outline: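 After cell attachment (4-5 hr, 37C), compounds were pinned onto HEK293 monolayers in 10% dialyzed FBS medium. The blue channel (405/460 nm) was read following overnight culture. Equivalency was calculated against triamterene.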
Assay [11] can be described thus: qHTS assay to test for compound auto fluorescence at 590 nm (red) in HEK293 cells (AID 720679). A digest of the protocol:
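Plates of HEK293 cells (10% dialyzed FBS) are treated with 23 nL compound or DMSO vehicle after a 4-5 hr attachment period, incubated overnight at 37C, and read for red fluorescence at 540/590nm.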

A short description of assay [12]: qHTS assay to test for compound auto fluorescence at 535 nm (green) in HEK293 cells (AID 720680).
Assay [13] can be described thus: qHTS assay to test for compound auto fluorescence at 590 nm (red) in HEK293 cell free culture (AID 720683). In outline:
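Tox21 10K library compounds were pinned into cell-free DMEM with 10% FBS and fluorescence was read at excitation 540 nm. Activity is expressed as Rose Bengal sodium equivalency.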

The nature of assay [14]: qHTS assay to test for compound auto fluorescence at 590 nm (red) in HepG2 cell free culture (AID 720684). In outline: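 Red fluorescence (540 nm excitation, 590 nm emission) was measured after compound transfer into cell-free MEM supplemented with 10% FBS. Values are equivalencies against Rose Bengal sodium.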
Assay [15] can be described thus: qHTS assay to test for compound auto fluorescence at 460 nm (blue) in HepG2 cell free culture (AID 720685). In outline:
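Compound (23 nL) or DMSO pinned into cell-free MEM with 10% FBS; blue fluorescence read at 405/460 nm excitation/emission, expressed as auto-fluorescence equivalency to triamterene.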

Assay [16] in a line: qHTS assay to test for compound auto fluorescence at 535 nm (green) in HepG2 cell free culture (AID 720686).
Assay [17] in a line: qHTS assay to test for compound auto fluorescence at 460 nm (blue) in HepG2 cells (AID 720687). A digest of the protocol:
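Cells (2,000/well in MEM with 10% FBS) attached overnight at 37 C, then were exposed to compound or DMSO for 1 hr at 37 C, 5% CO2. Fluorescence read at Ex/Em 405/460 nm, expressed as triamterene-equivalent signal.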

The nature of assay [18]: qHTS assay to identify small molecule antagonists of the glucocorticoid receptor (GR) signaling pathway - cell viability counter screen (AID 720693). Note: nearly all actives have a fitted effect of over 55% in size.
A short description of assay [19]: qHTS assay for identifying genotoxic compounds that show differential cytotoxicity against isogenic chicken DT40 cell lines with known DNA damage response pathways - wild type cell line (AID 743012). Note: potency is the fitted concentration of half-maximal effect; nearly all actives have a fitted effect of over 60% in size. In outline:
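First, wild type DT40 cells were plated at 300 per well and equilibrated about 0.5 h at 37 C/5% CO2. Next, compounds in DMSO were added and exposure lasted 40 h. Finally, CellTiter-Glo was added for 30 min at room temperature and luminescence recorded.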

Assay [20] in a line: qHTS assay for identifying genotoxic compounds that show differential cytotoxicity against isogenic chicken DT40 cell lines with known DNA damage response pathways - Rev3 mutant cell line (AID 743014). Note: potency is the fitted concentration of half-maximal effect; nearly all actives have a fitted effect of over 55% in size.
Assay [21] can be described thus: qHTS assay for identifying genotoxic compounds that show differential cytotoxicity against isogenic chicken DT40 cell lines with known DNA damage response pathways - Rad54/Ku70 mutant cell line (AID 743015). Note: potency is the fitted concentration of half-maximal effect; nearly all actives have a fitted effect of over 60% in size.
The nature of assay [22]: qHTS assay to identify small molecule antagonists of the androgen receptor (AR) signaling pathway - cell viability counter screen (AID 743033; note: nearly all actives have a fitted effect of over 45% in size).
A short description of assay [23]: qHTS assay to identify small molecule antagonists of the thyroid receptor (TR) signaling pathway - cell viability counter screen (AID 743064). Note: potency is the fitted concentration of half-maximal effect; nearly all actives have a fitted effect of over 50% in size. A digest of the protocol: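 Fluorescence from CellTiter-Fluor, added after 23.5 h exposure at 37 °C, reported viability of GH3.TRE-Luc cells co-treated with compound and 1 nM T3. Measured in the same wells as the luciferase TR readout.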

A short description of assay [24]: qHTS assay to identify small molecule antagonists of the thyroid receptor (TR) signaling pathway (AID 743065). Note: potency is the fitted concentration of half-maximal effect; nearly all actives have a fitted effect of over 55% in size. A digest of the protocol:
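GH3.TRE-Luc rat pituitary cells carrying two TR response elements driving luciferase were plated for 4 h, given compound plus 1 nM T3 (final), and incubated 23.5 h at 37 C. ONE-Glo luminescence measured reporter inhibition; CellTiter-Fluor fluorescence tracked cytotoxicity.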

Assay [25] deals with thyroid hormone receptor (rat, GH3 cells). Nature of the assay: qHTS assay to identify small molecule agonists of the thyroid receptor (TR) signaling pathway (AID 743066; calls by dose curve).
Assay [26] has as its target Estrogen receptor (Homo sapiens) (UniProt P03372). The experiment in a line: qHTS assay to identify small molecule antagonists of the estrogen receptor alpha (ER-alpha) signaling pathway (AID 743069; active = well fitted curve in the direction sought with a large enough effect in the signal ratio in the repeat runs, not every such curve was filed as active; the % refers to the signal ratio). A digest of the protocol:
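HEK293 cells stably carrying an ER-alpha-UAS-bla beta-lactamase reporter were pre-cultured overnight in 2% charcoal-stripped FBS medium. Test compounds in DMSO were added together with 17beta-estradiol for 18 hr at 37C. Read-out was fluorescence after 2 hr with LiveBLAzer B/G FRET substrate at room temperature.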

Assay [27] is described as follows: qHTS assay to identify small molecule antagonists of the estrogen receptor alpha (ER-alpha) signaling pathway - cell viability counter screen (AID 743074; calls by dose curve; note: nearly all actives have a fitted effect of over 45% in size).
Assay [28] addresses Estrogen receptor (Homo sapiens) (UniProt P03372). Nature of the assay: qHTS assay to identify small molecule agonists of the estrogen receptor alpha (ER-alpha) signaling pathway (AID 743075; calls by dose curve).
Assay [29] has the same target. The experiment in a line: qHTS assay to identify small molecule agonists of the estrogen receptor alpha (ER-alpha) signaling pathway using the BG1 cell line (AID 743079). Note: nearly all actives have a fitted effect of over 20% in size.
Assay [30] is described as follows: qHTS assay to identify small molecule antagonists of the estrogen receptor alpha (ER-alpha) signaling pathway using the BG1 cell line (AID 743080; calls by dose curve;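 note: BG1 cells stimulated with 17beta-estradiol alongside compound; series mostly up to about 70 µM; nearly all actives have a fitted effect of over 25% in size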). A digest of the protocol:
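Seeding, 24 h rest, compound transfer from DMSO, 17beta-estradiol addition, 21.5 h incubation, CellTiter-Fluor (30 min, 37 C), then ONE-Glo (30 min, room temperature): this sequence was run on BG1-Luc-4E2 reporter cells.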

The nature of assay [31]: qHTS assay to identify small molecule antagonists of the estrogen receptor alpha (ER-alpha) signaling pathway using the BG1 cell line - cell viability counter screen (AID 743081).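 Note: compound given together with 17beta-estradiol as the ER stimulus; potency is the fitted concentration of half-maximal effect; nearly all actives have a fitted effect of over 45% in size.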
The target of the next assay is Aromatase (Homo sapiens) (UniProt P11511). Nature of the assay: qHTS assay to identify aromatase inhibitors (AID 743083). Note: series mostly up to about 70 µM; nearly all actives have a fitted effect of over 55% in size.

Results filed as inconclusive are left out. Activity calls are given as the source filed them. Unless noted, calls come from the whole dose curve; as a rule, active = well fitted curve in the direction sought with a large enough effect in the repeat runs; inconclusive = weak or mixed curves; inactive = no such curve, though single readings can be large; an effect the other way counts as inactive or inconclusive.

Estrogen receptor (Homo sapiens), sequence (P03372 whole entry, looked up): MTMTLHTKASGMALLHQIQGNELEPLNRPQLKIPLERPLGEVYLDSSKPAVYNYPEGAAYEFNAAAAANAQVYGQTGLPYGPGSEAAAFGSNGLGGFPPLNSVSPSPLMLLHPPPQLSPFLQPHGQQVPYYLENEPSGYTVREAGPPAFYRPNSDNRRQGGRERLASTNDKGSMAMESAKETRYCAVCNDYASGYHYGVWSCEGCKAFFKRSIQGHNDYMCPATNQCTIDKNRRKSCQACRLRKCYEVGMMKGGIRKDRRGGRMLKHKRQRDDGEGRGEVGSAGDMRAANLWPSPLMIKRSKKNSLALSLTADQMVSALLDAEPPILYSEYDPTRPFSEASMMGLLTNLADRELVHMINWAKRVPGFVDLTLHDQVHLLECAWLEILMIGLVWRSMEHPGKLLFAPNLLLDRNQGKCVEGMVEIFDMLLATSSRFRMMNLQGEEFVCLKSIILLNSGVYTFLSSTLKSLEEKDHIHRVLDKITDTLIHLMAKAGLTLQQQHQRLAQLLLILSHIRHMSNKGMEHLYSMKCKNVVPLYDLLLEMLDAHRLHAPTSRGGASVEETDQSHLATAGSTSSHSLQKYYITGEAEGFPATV
Acetylcholinesterase (Homo sapiens), sequence (P22303 whole entry, looked up): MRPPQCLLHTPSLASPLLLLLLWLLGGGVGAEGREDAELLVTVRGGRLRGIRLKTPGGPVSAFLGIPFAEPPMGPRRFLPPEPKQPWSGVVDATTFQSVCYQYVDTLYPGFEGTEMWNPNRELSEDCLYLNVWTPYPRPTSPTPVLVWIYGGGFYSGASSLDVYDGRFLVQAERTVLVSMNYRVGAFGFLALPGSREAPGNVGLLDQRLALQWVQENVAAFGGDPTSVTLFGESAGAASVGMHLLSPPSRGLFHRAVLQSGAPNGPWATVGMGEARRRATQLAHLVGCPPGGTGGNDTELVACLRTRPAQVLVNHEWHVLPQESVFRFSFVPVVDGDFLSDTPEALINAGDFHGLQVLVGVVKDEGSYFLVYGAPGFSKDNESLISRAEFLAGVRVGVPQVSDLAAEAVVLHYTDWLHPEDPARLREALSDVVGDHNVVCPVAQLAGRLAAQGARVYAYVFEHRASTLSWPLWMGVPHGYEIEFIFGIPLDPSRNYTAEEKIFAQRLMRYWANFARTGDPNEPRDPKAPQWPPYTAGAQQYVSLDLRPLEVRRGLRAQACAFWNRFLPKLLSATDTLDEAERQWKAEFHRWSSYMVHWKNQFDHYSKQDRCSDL
Aromatase (Homo sapiens), sequence (P11511 whole entry, looked up): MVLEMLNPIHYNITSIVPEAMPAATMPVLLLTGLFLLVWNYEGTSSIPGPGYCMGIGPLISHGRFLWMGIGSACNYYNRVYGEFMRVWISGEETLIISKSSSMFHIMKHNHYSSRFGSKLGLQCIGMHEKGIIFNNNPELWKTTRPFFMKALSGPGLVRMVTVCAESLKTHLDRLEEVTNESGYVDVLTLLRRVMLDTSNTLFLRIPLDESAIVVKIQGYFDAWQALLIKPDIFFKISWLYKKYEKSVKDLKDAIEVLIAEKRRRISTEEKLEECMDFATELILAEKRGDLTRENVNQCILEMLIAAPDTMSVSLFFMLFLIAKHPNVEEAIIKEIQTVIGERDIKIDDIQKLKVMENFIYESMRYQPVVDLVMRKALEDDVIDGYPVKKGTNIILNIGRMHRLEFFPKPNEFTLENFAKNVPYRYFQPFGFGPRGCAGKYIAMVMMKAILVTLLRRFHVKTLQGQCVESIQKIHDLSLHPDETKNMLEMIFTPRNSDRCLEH

Turning to `NC(=O)c1ccncc1`, the Potency result in assay [1] and in [2] was “inactive” in each case.
On to `O=C(OOC(=O)c1ccccc1)c1ccccc1`, for which, in assay [2], the Potency result is “inactive”.
In the case of `COc1cc(C[C@H](C)N)c(OC)cc1Br`, the Potency entry in [3], in assay [5], in [6], in assay [18], in [22] and in assay [27] was “inactive” each time. The Potency entry (in [28]; in [29]; with Aromatase (Homo sapiens)) was “inactive” in each case. Also, the result in assay [4], in [7], in assay [8], in [9], in assay [10] and in assay [11] was inactive. For the same molecule, the outcome in assay [12], in [13], in assay [14], in assay [15], in assay [16] and in [17] was inactive. The molecule was classed as inactive in [25], in assay [26] and in assay [30]. Moreover, the Potency in assay [19] was 70.4 µM (active); in assay [20], 62.7 µM (active); in assay [21], 70.4 µM (active); in assay [23], 70.4 µM (active); in assay [24], 31.4 µM (active); in assay [31], 15.8 µM (active).
